25 molecules from the supplement of paper PMC8877412 can be followed below.

A word on the cell viability: it is a read-out of living cells in per cent, often relative to untreated cells.

Structures can show the parent of a compound that is named as a salt. ± gives the uncertainty stated by the source.

In the assay the test system is NCC-PMP1-C1. The assay can be described thus: cell viability relative to DMSO control; higher = less growth inhibition. As to conditions: 10 µM; 72 h. As to the method:
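NCC-PMP1-C1 pseudomyxoma peritonei cells were seeded in 384-well plates coated with Matrigel and MEF (1e4 cells). Viability was read after 72 h by CCK-8 and expressed as % of the DMSO control, mean ± SD of duplicates.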
On to `CO[C@H]1C[C@@H]2CC[C@@H](C)[C@@](O)(O2)C(=O)C(=O)N2CCCC[C@H]2C(=O)O[C@H]([C@H](C)C[C@@H]2CC[C@@H](OCCO)[C@H](OC)C2)CC(=O)[C@H](C)/C=C(\C)[C@@H](O)[C@@H](OC)C(=O)[C@H](C)C[C@H](C)/C=C/C=C/C=C/1C` [Everolimus (RAD001)], for which the cell viability came to 83.3 ± 7.4%.

For the molecule `O=C(/C=C/c1cccc(S(=O)(=O)Nc2ccccc2)c1)NO` [Belinostat (PXD101)], the cell viability came out at 7.52 ± 0.13%.

On to `COc1cc2c(Oc3ccc4[nH]c(C)cc4c3F)ncnc2cc1OCCCN1CCCC1` [Cediranib (AZD2171)], for which the cell viability is 22.4 ± 14%.

Consider `Fc1ccc(C(c2ccc(F)cc2)N2CCN(C/C=C/c3ccccc3)CC2)cc1` [Flunarizine 2HCl], for which the cell viability was determined as 99.6 ± 22%.

Take `CNNCc1ccc(C(=O)NC(C)C)cc1` [Procarbazine HCl]: the cell viability worked out at 100 ± 22%.

For the molecule `COc1c2occc2cc2ccc(=O)oc12` [Methoxsalen], the cell viability is 92.6 ± 16%.

As for `Clc1ccc(C(c2ccccc2Cl)C(Cl)Cl)cc1` (stereo not given) [Mitotane], the cell viability worked out at 106.8 ± 1%.

`Cc1cccc(N(C)C(=S)Oc2ccc3ccccc3c2)c1` [Tolnaftate]: the cell viability stood at 101 ± 19%.

`Cc1cc(Nc2ncc(Cl)c(Nc3ccccc3S(=O)(=O)C(C)C)n2)c(OC(C)C)cc1C1CCNCC1` [Ceritinib (LDK378)]: the cell viability is -3.34 ± 0.36%.

`C/C(=C\c1csc(C)n1)[C@@H]1C[C@@H]2O[C@]2(C)CCC[C@H](C)[C@H](O)[C@@H](C)C(=O)C(C)(C)[C@@H](O)CC(=O)N1`: the cell viability came to 73.7 ± 4.9%.

Turning to `Cc1nc(Nc2ncc(C(=O)Nc3c(C)cccc3Cl)s2)cc(N2CCN(CCO)CC2)n1` [Dasatinib], the cell viability turned out to be 26.3 ± 4.4%.

Consider `NCC(=O)CCC(=O)O` [5-Aminolevulinic acid HCl], for which the cell viability was determined as 102.7 ± 0.67%.

Consider `CC(C)(C#N)c1cc(Cn2cncn2)cc(C(C)(C)C#N)c1` [Anastrozole], for which the cell viability amounted to 110 ± 6.5%.

`Nc1nc2[nH]cnc2c(=S)[nH]1` [Thioguanine]: the cell viability amounted to 88.9 ± 9.4%.

Turning to `CC(=O)OCC(CCn1cnc2cnc(N)nc21)COC(C)=O` [Famciclovir], the cell viability was 94.3 ± 12%.

For `Cc1ccc(NC(=O)c2ccc(CN3CCN(C)CC3)cc2)cc1Nc1nccc(-c2cccnc2)n1` [Imatinib Mesylate (STI571)], the cell viability was 75.2 ± 4.4%.

`O=C(Nc1nc2cccc(-c3ccc(CN4CCS(=O)(=O)CC4)cc3)n2n1)C1CC1` [Filgotinib (GLPG0634)]: the cell viability was 93.7 ± 8.6%.

As to `Cc1nc(Nc2ncc(C(=O)Nc3c(C)cccc3Cl)s2)cc(N2CCN(CCO)CC2)n1` [Dasatinib Monohydrate], the cell viability turned out to be 41.1 ± 8.4%.

In the case of `CCc1c2c(nc3ccc(OC(=O)N4CCC(N5CCCCC5)CC4)cc13)-c1cc3c(c(=O)n1C2)COC(=O)[C@]3(O)CC` [Irinotecan HCl Trihydrate], the cell viability stood at 101 ± 4.5%.

Regarding `CC#CCn1c(N2CCC[C@@H](N)C2)nc2c1c(=O)n(Cc1nc(C)c3ccccc3n1)c(=O)n2C` [Linagliptin], the cell viability is 94.5 ± 11%.

With `Nc1nc(F)nc2c1ncn2[C@@H]1O[C@H](CO)[C@@H](O)[C@@H]1O` [Fludarabine], the cell viability was determined as 114 ± 29%.

Regarding `CN(CCOc1ccc(CC2SC(=O)NC2=O)cc1)c1ccccn1` (stereo not given) [Rosiglitazone], the cell viability was 101 ± 3.3%.

For the molecule `CNC(=O)c1cc(Oc2ccc(NC(=O)Nc3ccc(Cl)c(C(F)(F)F)c3)cc2)ccn1` [Sorafenib], the cell viability is -8.05 ± 0.27%.

Take `Nc1ncn([C@H]2C[C@H](O)[C@@H](CO)O2)c(=O)n1` [Decitabine]: the cell viability was determined as 95.2 ± 0.53%.

For `O=c1c(-c2ccc(O)cc2)coc2cc(O)cc(O)c12` [Genistein], the cell viability worked out at 100 ± 2.1%.
